In the supplement of paper PMC8975748:
Where a name gives a salt, the structure may show the parent alone.

The compounds below were run on Saccharomyces cerevisiae BY4741 SeMeCo community (assay: z-score of subpopulation abundance vs DMSO median, subpopulation auxotrophic for HM; higher = larger share of this subpopulation than in DMSO controls). Conditions: 10 µM; 24 h; SM minimal medium; subpopulation (auxotrophy): HM.
Procedure: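 Fluorescent four-plasmid SeMeCo (self-establishing metabolically cooperating S. cerevisiae BY4741 community; plasmids pH-mRuby2, pL-mWasabi, pU-eCFP, pM-TagRFP657) was grown 24 h in minimal SM medium with each Selleck FDA-approved drug at 10 µM in 384-well plates. Cells were fixed and imaged by high-content confocal microscopy. For each auxotrophic subpopulation (and the prototroph), a z-score gives the deviation from the DMSO vehicle-control population median.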
C=C(C)[C@H]1Cc2c(ccc3c2O[C@@H]2COc4cc(OC)c(OC)cc4[C@@H]2C3=O)O1 [Rotenone (Barbasco)] was tested, and the “z-score of subpopulation abundance” value was 0.89.
In the case of NCC(O)c1ccc(O)cc1 (racemic) [(+,-)-Octopamine HCl], the “z-score of subpopulation abundance” value was -0.78.
For CN(C)[C@@H]1C(=O)C(C(N)=O)=C(O)[C@@]2(O)C(=O)C3=C(O)c4c(O)cccc4[C@@](C)(O)[C@H]3[C@H](O)[C@@H]12 [Oxytetracycline (Terramycin)], the “z-score of subpopulation abundance” value was 0.64.
COc1ccc(C(CN(C)C)C2(O)CCCCC2)cc1 (stereo not given) [Venlafaxine] was tested, and the “z-score of subpopulation abundance” value was -0.77.
With CN[C@@H]1[C@@H](O)[C@@H](O[C@@H]2[C@@H](O)[C@H](O[C@H]3O[C@H]([C@@H](C)O)[C@@H](O)[C@H](O)[C@H]3N)[C@@H](N)C[C@H]2N)OC[C@]1(C)O [Geneticin (G418 Sulfate)] the “z-score of subpopulation abundance” value was -0.26.
For O=[N+]([O-])C(Br)(CO)CO [Bronopol], the “z-score of subpopulation abundance” value was -0.03.
CN1C(=O)COc2c(C(=O)NC3CN4CCC3CC4)cc(Cl)cc21 (stereo not given) [Azasetron HCl] was tested, and the “z-score of subpopulation abundance” value was 0.88.
In the case of CN1[C@@H]2C[C@@H](OC(=O)[C@H](CO)c3ccccc3)C[C@H]1[C@@H]1O[C@@H]12 [Scopolamine HBr], the “z-score of subpopulation abundance” value was -0.93.
NC(=O)CN1CCCC1=O [Piracetam] was tested, and the “z-score of subpopulation abundance” value was 1.21.
In the case of C#C[C@]1(O)C=C[C@H]2[C@@H]3CCC4=CC(=O)CC[C@@H]4[C@H]3CC[C@@]21CC [Gestodene], the “z-score of subpopulation abundance” value was 0.34.
With CC(C)N(CCC(C(N)=O)(c1ccccc1)c1ccccn1)C(C)C (stereo not given) [Disopyramide] the “z-score of subpopulation abundance” value was 0.08.
In the case of Cc1cc(C(C#N)c2ccc(Cl)cc2)c(Cl)cc1NC(=O)c1cc(I)cc(I)c1O (stereo not given) [Closantel], the “z-score of subpopulation abundance” value was -0.13.
CC[C@@H](C(N)=O)N1CCCC1=O [Levetiracetam] was tested, and the “z-score of subpopulation abundance” value was -0.1.
For C[N+]12CCC(CC1)C(OC(=O)C(O)(c1ccccc1)c1ccccc1)C2 (stereo not given) [Clidinium Bromide], the “z-score of subpopulation abundance” value was -0.38.
With CN(C)[C@@H]1C(=O)C(C(N)=O)=C(O)[C@@]2(O)C(=O)C3=C(O)c4c(O)cccc4[C@@](C)(O)[C@H]3C[C@@H]12 [Tetracycline HCl] the “z-score of subpopulation abundance” value was 0.72.
With CC(=O)O[C@H]1C[C@@H]2CC[C@@H]3[C@H](CC[C@@]4(C)[C@H]3C[C@H]([N+]3(C)CCCCC3)[C@@H]4OC(C)=O)[C@@]2(C)C[C@@H]1[N+]1(C)CCCCC1 [Pancuronium dibromide] the “z-score of subpopulation abundance” value was -1.06.
In the case of COc1ccc2c(c1)[C@]13CCCC[C@@H]1[C@H](C2)N(C)CC3 [Dextromethorphan hydrobromide hydrate], the “z-score of subpopulation abundance” value was 0.71.
With O=C(O[C@H]1C[N+]2(CCCOc3ccccc3)CCC1CC2)C(O)(c1cccs1)c1cccs1 [Aclidinium Bromide] the “z-score of subpopulation abundance” value was -0.01.
In the case of CCN1CC2(OC(=O)c3ccccc3NC(C)=O)CCC(OC)C34C1C(CC23)C1(O)CC(OC)C2CC4C1(O)C2OC (stereo not given) [Lappaconitine], the “z-score of subpopulation abundance” value was -0.28.
With CN1c2ccccc2C(NCCCCCCC(=O)O)c2ccc(Cl)cc2S1(=O)=O (stereo not given) [Tianeptine sodium] the “z-score of subpopulation abundance” value was -0.51.
With C=CCN1C[C@H](C(=O)N(CCCN(C)C)C(=O)NCC)C[C@@H]2c3cccc4[nH]cc(c34)C[C@H]21 [Cabergoline] the “z-score of subpopulation abundance” value was -0.83.
With CCN(CC)CCOC(=O)C(O)(c1ccccc1)c1ccccc1 [Benactyzine hydrochloride] the “z-score of subpopulation abundance” value was -0.6.
CN(C)[C@@H]1C(=O)C(C(N)=O)=C(O)[C@@]2(O)C(=O)C3=C(O)c4c(O)ccc(Cl)c4[C@@](C)(O)[C@H]3C[C@@H]12 [Chlortetracycline HCl] was tested, and the “z-score of subpopulation abundance” value was -0.67.
For CN(C)C(=O)Oc1cccc([N+](C)(C)C)c1 [Neostigmine Bromide], the “z-score of subpopulation abundance” value was -0.54.
With CCN(C)C(=O)Oc1cccc([C@H](C)N(C)C)c1 [Rivastigmine Tartrate] the “z-score of subpopulation abundance” value was -1.12.
With CNC1CC(N)C(O)C(OC2OC(CO)C(O)C3OC4(OC(C(N)CO)C(O)C(O)C4O)OC23)C1O (stereo not given) [Hygromycin B] the “z-score of subpopulation abundance” value was -1.16.
In the case of Nc1ccncc1 [4-Aminopyridine], the “z-score of subpopulation abundance” value was 0.26.
CCC1=C[C@H]2CN3CCc4c([nH]c5ccccc45)[C@](C(=O)OC)(C2)[C@H]13 [Catharanthine] was tested, and the “z-score of subpopulation abundance” value was -0.61.
With CN(C)[C@@H]1C(=O)C(C(N)=O)=C(O)[C@@]2(O)C(=O)C3=C(O)c4c(O)cccc4[C@@](C)(O)[C@H]3[C@H](O)[C@@H]12 [Oxytetracycline Dihydrate] the “z-score of subpopulation abundance” value was -0.75.
With CCOC(=O)Nc1ccc(NCc2ccc(F)cc2)cc1N [Retigabine 2HCl] the “z-score of subpopulation abundance” value was 0.88.
COc1cc2c(cc1OC)C1CC(=O)C(CC(C)C)CN1CC2 (stereo not given) [Tetrabenazine (Xenazine)] was tested, and the “z-score of subpopulation abundance” value was 0.63.
For COc1ccc(C=O)cc1 [p-Anisaldehyde], the “z-score of subpopulation abundance” value was -0.95.
In the case of COC(=O)C1=CCCN(C)C1 [Arecoline HBr], the “z-score of subpopulation abundance” value was 0.08.
For NCCc1c[nH]c2ccc(O)cc12 [Serotonin HCl], the “z-score of subpopulation abundance” value was 0.16.
With N[C@@H]1C[C@H]1c1ccccc1 [Tranylcypromine (2-PCPA) HCl] the “z-score of subpopulation abundance” value was -0.71.
With Cn1cc(C2=C(c3cn(C4CCN(Cc5ccccn5)CC4)c4ccccc34)C(=O)NC2=O)c2ccccc21 the “z-score of subpopulation abundance” value was -1.56.
For C[N+]1(C)[C@@H]2C[C@@H](OC(=O)[C@H](CO)c3ccccc3)C[C@H]1[C@@H]1O[C@@H]12 [Methscopolamine], the “z-score of subpopulation abundance” value was 0.16.
COc1ccc2c3c([nH]c2c1)C(C)=NCC3 [Harmaline] was tested, and the “z-score of subpopulation abundance” value was 3.18.
With CC(C)=CCOc1c2occc2cc2ccc(=O)oc12 [Imperatorin] the “z-score of subpopulation abundance” value was 1.29.
CN1[C@@H]2CC[C@H]1C[C@@H](OC(=O)C(CO)c1ccccc1)C2 (stereo not given in full) [Atropine sulfate monohydrate] was tested, and the “z-score of subpopulation abundance” value was -0.85.
